Experimental data taken from the supplement of paper PMC10515830.
Where a name gives a salt, the structure may show the parent alone.

Legend:
Conditions in all cases: 10 µM; exposure time 6 h
[1] = test system: Danio rerio larvae (5 dpf); experiment: difference in excitability vs DMSO (percentage points); higher = more excitable than DMSO
In short: (§1)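 In 96-well plates, 48 wild-type zebrafish larvae aged 5 dpf per compound received 100 µL egg water with library compound at 10 µM final for 6 h. Three hours into this, a 3-h programme of moving lines and 100 ms, 400Hz tones ran at 28.5 ℃ while plates were photographed every 6 s. Z-LaP Tracker scored the behaviours, and each is given as the compound mean minus the vehicle control mean in percentage points.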

[2] = test system: Danio rerio larvae (5 dpf); experiment: difference in startle response vs DMSO (percentage points); higher = stronger startle than DMSO
In short: as §1

[3] = test system: Danio rerio larvae (5 dpf); experiment: difference in activity during first hour vs DMSO (percentage points); higher = more activity than DMSO
In short: as §1

[4] = test system: Danio rerio larvae (5 dpf); experiment: difference in habituation to acoustic stimuli vs DMSO (percentage points); higher = more habituation than DMSO
In short: as §1

[5] = test system: Danio rerio larvae (5 dpf); experiment: difference in combined optomotor response to red, green and blue moving lines vs DMSO (percentage points); higher = stronger optomotor response than DMSO
In short: as §1

| Compound | difference in excitability [1] | difference in startle response [2] | difference in activity during first hour [3] | difference in habituation to acoustic stimuli [4] | difference [5] |
| --- | --- | --- | --- | --- | --- |
| Brc1c(NC2=NCCN2)ccc2nccnc12 [Brimonidine (tartrate)] | -0.928 | -0.293 | -14.2 | 3.89 | 10.9 |
| C=CC(N)CCC(=O)O (stereo not given) [Vigabatrin] | -1.24 | 5.92 | 1.31 | 1.13 | -0.249 |
| Nc1nnc(-c2cccc(Cl)c2Cl)c(N)n1 [Lamotrigine] | 4.96 | -1.15 | -6.88 | 4.75 | 8.87 |
| CNC(=O)c1ccc(N2C(=S)N(c3cnc(C#N)c(C(F)(F)F)c3)C(=O)C23CCC3)cc1F | -1.56 | -1.13 | 6.27 | 0.499 | 11.9 |
| CN(C)CCC=C1c2ccccc2CCc2ccccc21 [Amitriptyline (hydrochloride)] | 2.65 | 5.98 | -3.87 | -14.7 | -8.17 |
| CCCCN1C[C@H](O)[C@@H](O)[C@H](O)[C@H]1CO [N-Butyldeoxynojirimycin (hydrochloride)] | -7.96 | 4.45 | 16.1 | 5.5 | 4.55 |
| NCCCCCC(=O)O [6-Aminocaproic Acid] | 8.15 | -0.142 | 5.22 | 0.269 | 3.43 |
| CC(C)(C)C(O)/C=C/c1ccc2c(c1)OCO2 (stereo not given) [Stiripentol] | -5.22 | 0.0472 | 3.85 | -4.89 | 7.37 |
| CC[C@H](C)C(=O)O[C@H]1C[C@@H](C)C=C2C=C[C@H](C)[C@H](CC[C@@H]3C[C@@H](O)CC(=O)O3)[C@H]21 [Lovastatin] | 9.79 | 2.77 | 7.75 | -0.0098 | 1.09 |
| CCc1nn(CCCN2CCN(c3cccc(Cl)c3)CC2)c(=O)n1CCOc1ccccc1 [Nefazodone (hydrochloride)] | 9.32 | -3.06 | 29.1 | -9.41 | -10.9 |
| NC(=O)N[C@@H](CCC(=O)O)C(=O)O [N-Carbamyl-L-Glutamic Acid] | 5.63 | -0.75 | 17.4 | 3.65 | 8.31 |
| CC(C)OC(=O)OCOP(=O)(CO[C@H](C)Cn1cnc2c(N)ncnc21)OCOC(=O)OC(C)C [Tenofovir Disoproxil (fumarate)] | 9.75 | 2.55 | 6.31 | 0.343 | 8.11 |
| Nc1ccc(O)c(C(=O)O)c1 [5-Aminosalicylic Acid] | 2.98 | 0.822 | 3.09 | 1.77 | -0.0944 |
| Cc1ccc(C(=O)Nc2ccc(CN3CCN(C)CC3)c(C(F)(F)F)c2)cc1C#Cc1cnc2cccnn12 [Ponatinib] | 7.08 | -6.04 | -11 | -7.62 | -12.5 |
| Cc1ccc([C@@H]2O[C@H](CO)[C@@H](O)[C@H](O)[C@H]2O)cc1Cc1ccc(-c2ccc(F)cc2)s1 [Canagliflozin] | 1.05 | -3.92 | 3.63 | 3.27 | 5.53 |
| NCc1ccc(S(N)(=O)=O)cc1 [Mafenide] | 3.79 | 7.01 | 4.01 | 0.954 | 0.998 |
| CC(C[N+](C)(C)C)OC(N)=O (stereo not given) [Bethanechol (chloride)] | 1.05 | -0.356 | -9.77 | 0.388 | -6.5 |
| COCCCOc1ccnc(C[S+]([O-])c2nc3ccccc3[nH]2)c1C (stereo not given) [Rabeprazole (sodium salt)] | 2.22 | -0.57 | 7.69 | -4.65 | 15.4 |
| C[C@H]1C[C@H]2[C@@H]3CCC4=CC(=O)C=C[C@]4(C)[C@@]3(F)[C@@H](O)C[C@]2(C)[C@@]1(O)C(=O)CO [Betamethasone] | 19.9 | 8.22 | -16.1 | 3.7 | 5.5 |
| C/C(O)=C(\C#N)C(=O)Nc1ccc(C(F)(F)F)cc1 | 5.48 | 1.5 | -4.86 | 6.45 | 3.09 |
| Fc1ccc([C@@H]2CCNC[C@H]2COc2ccc3c(c2)OCO3)cc1 [Paroxetine (hydrochloride)] | 11 | -3.61 | -22.3 | -3.35 | -11.4 |
| NC[C@@H]1O[C@@H](O[C@H]2[C@H](O)[C@@H](O[C@H]3O[C@H](CO)[C@@H](O)[C@H](N)[C@H]3O)[C@H](N)C[C@@H]2N)[C@@H](O)[C@H](O)[C@H]1O [Kanamycin A (sulfate)] | 8.55 | -4.02 | 4.22 | 3.45 | 4.39 |
| CC(CN(C)C)CN1c2ccccc2CCc2ccccc21 (stereo not given) [Trimipramine (maleate)] | 12.5 | -3.72 | -0.632 | -5.79 | 0.935 |
| Clc1cccc(Cl)c1NC1=NCCN1 [Clonidine (hydrochloride)] | 9.22 | 3.55 | -11.7 | 0.121 | 6.82 |
| C[C@H]1COc2c(N3CCN(C)CC3)c(F)cc3c(=O)c(C(=O)O)cn1c23 [Levofloxacin] | -4.09 | 1.07 | 16.5 | 2.74 | 4.84 |

| Compound | difference in excitability [1] | difference in startle response [2] | difference in activity during first hour [3] | difference in habituation to acoustic stimuli [4] | difference [5] |
| --- | --- | --- | --- | --- | --- |
| CCc1cc2c(cc1CC)CC(NC[C@H](O)c1ccc(O)c3[nH]c(=O)ccc13)C2 [Indacaterol] | -0.786 | 4.28 | -1.22 | 3.2 | -2.46 |
| CC(=O)OCC(=O)[C@@]12OC(C)(C)O[C@@H]1C[C@H]1[C@@H]3C[C@H](F)C4=CC(=O)C=C[C@]4(C)[C@@]3(F)[C@@H](O)C[C@@]12C [Fluocinonide] | 0.338 | 2.99 | -1.35 | -2.83 | 0.257 |
| O=C(O)c1ccc(-n2nc(-c3ccccc3O)nc2-c2ccccc2O)cc1 [Deferasirox] | 1.98 | -2.31 | 17.7 | 2.04 | 5.07 |
| CCN[C@H]1CN(CCCOC)S(=O)(=O)c2sc(S(N)(=O)=O)cc21 [Brinzolamide] | 2.16 | -4.77 | -5.26 | -5.35 | 1.28 |
| CC1CNc2c(cccc2S(=O)(=O)N[C@@H](CCCNC(=N)N)C(=O)N2CC[C@@H](C)C[C@@H]2C(=O)O)C1 (stereo not given in full) [Argatroban] | 3.15 | 2.67 | 19.4 | -4.15 | 3.46 |
| CC(C)C(=O)Nc1ccc([N+](=O)[O-])c(C(F)(F)F)c1 [Flutamide] | 2.83 | -7 | -6.35 | -14.3 | -13.7 |
| N[C@H](C(=O)O)[C@H](O)c1ccc(O)c(O)c1 [Droxidopa] | 0.975 | 0.64 | 3.89 | 5.02 | 2.12 |
| CN1CCC[C@H]1c1cccnc1 (racemic) [(±)-Nicotine] | 9.04 | -8.45 | 50 | -10.6 | -14.9 |
| Cc1c(O)cccc1C(=O)N[C@@H](CSc1ccccc1)[C@H](O)CN1C[C@H]2CCCC[C@H]2C[C@H]1C(=O)NC(C)(C)C [Nelfinavir (mesylate)] | 17.7 | 0.499 | -23 | 2.82 | -10.2 |
| CO/N=C(\C(=O)N[C@@H]1C(=O)N2C(C(=O)O)=C(CSc3nc(=O)c(O)nn3C)CS[C@H]12)c1csc(N)n1 [Ceftriaxone (sodium salt hydrate)] | 3.71 | 4.15 | 12 | -2.08 | 8.58 |
| C=CC[N+]1([C@H]2C[C@H]3[C@@H]4CC[C@H]5C[C@H](O)[C@@H](N6CCOCC6)C[C@]5(C)[C@H]4CC[C@]3(C)[C@H]2OC(C)=O)CCCC1 [Rocuronium (bromide)] | 14.3 | -3.01 | -1.74 | 4.51 | -2.53 |
| CO/N=C(\C(=O)N[C@@H]1C(=O)N2C(C(=O)O)=C(COC(N)=O)CS[C@H]12)c1ccco1 [Cefuroxime (sodium salt)] | 21.1 | 5.54 | -6.92 | 2.43 | 10.9 |
| CCc1cccc2c3c([nH]c12)C(CC)(CC(=O)O)OCC3 (stereo not given) [Etodolac] | -4.84 | 7.75 | 13.6 | 4.08 | 3.56 |
| COC(=O)N[C@H](C(=O)N1CCC[C@H]1c1nc(-c2ccc3c(c2)O[C@@H](c2ccccc2)n2c-3cc3cc(-c4c[nH]c([C@@H]5CCCN5C(=O)[C@@H](NC(=O)OC)C(C)C)n4)ccc32)c[nH]1)C(C)C [Elbasvir] | 9.31 | -11.8 | 0.959 | 5.9 | 1.3 |
| CN1C(=O)OC(C)(C)C1=O [Trimethadione] | 6.43 | 11.1 | -6 | 3.86 | -0.0394 |
| CC(=O)[C@@]1(O)CC[C@H]2[C@@H]3C[C@H](C)C4=CC(=O)C=C[C@]4(C)[C@@]3(F)[C@@H](O)C[C@@]21C [Fluorometholone] | 5.46 | 1.23 | -2.26 | 4.02 | 1.57 |
| CC1=C(C(=O)O)N2C(=O)[C@@H](NC(=O)[C@H](N)c3ccc(O)cc3)[C@H]2SC1 [Cefadroxil (hydrate)] | 4.89 | -1.88 | 6.54 | -3.34 | 7.44 |
| C#Cc1cccc(Nc2ncnc3cc(OCCOC)c(OCCOC)cc23)c1 [Erlotinib] | 4.3 | -6.74 | -6.91 | -0.321 | -4.8 |
| CCN(CC)C(=O)C1(c2ccccc2)CC1CN (stereo not given) [Milnacipran (hydrochloride)] | 16 | -4.41 | -15.2 | 1.78 | -3.7 |
| CN1CC2c3ccccc3Oc3ccc(Cl)cc3C2C1 (racemic) [(±)-Asenapine] | 15.8 | -0.436 | 46.3 | -12.3 | -1.19 |
| C[N+]1(C)[C@@H]2C[C@@H](OC(=O)C(O)(c3cccs3)c3cccs3)C[C@H]1[C@@H]1O[C@@H]12 [Tiotropium (bromide)] | -0.664 | -4.87 | -7.11 | -4.6 | -6.76 |
| CC(C)(C)NC(=O)[C@H]1CC[C@H]2[C@@H]3CC[C@H]4NC(=O)C=C[C@]4(C)[C@H]3CC[C@]12C [Finasteride] | 11.1 | 3.35 | 10.8 | -0.24 | 9 |
| NC(=O)N1c2ccccc2CC(=O)c2ccccc21 [Oxcarbazepine] | -3.21 | 8.33 | 10.1 | 0.525 | 8.73 |
| COc1cc2c(cc1OC)[C@@H](Cc1cc(OC)c(OC)c(OC)c1)[N+](C)(CCCOC(=O)CC/C=C/CCC(=O)OCCC[N+]1(C)CCc3cc(OC)c(OC)cc3[C@H]1Cc1cc(OC)c(OC)c(OC)c1)CC2 (stereo not given in full) [Mivacurium (chloride)] | 19.5 | -7.63 | -16.7 | 4.16 | 5.12 |
| CO[C@H]1C[C@@H]2CC[C@@H](C)[C@@](O)(O2)C(=O)C(=O)N2CCCC[C@H]2C(=O)O[C@H]([C@H](C)C[C@@H]2CC[C@@H](OCCO)[C@H](OC)C2)CC(=O)[C@H](C)/C=C(\C)[C@@H](O)[C@@H](OC)C(=O)[C@H](C)C[C@H](C)/C=C/C=C/C=C/1C [Everolimus] | 1.38 | 1.06 | 1.4 | -3.73 | 5.32 |
